# Source: PubChem
# The list is not random: actives were taken first. Their share in the collection is about 4.7%.
# tim23-1 inh: growth inhibitors of tim23-1 mutant yeast. S. cerevisiae tim23-1 growth, BacTiter-Glo luminescence, 24 h. inhibition, % at 20 µM. hit rate 1.3% among 330,000. AID 463212;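 active means growth inhibition of the mutant yeast at or above 50%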;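 further: temperature-sensitive mutant grown at 25 °C; plate controls were DMSO-treated mutant yeast for no effect and medium wells lacking yeast for full effect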
# tim10-1 inh: tim10-1 yeast growth inhibition; S. cerevisiae tim10-1 ts strain growth, BacTiter-Glo, 24 h; inhibition, % at 20 µM; hit rate 2.2% among 330,000;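 active means inhibition of at least 40%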;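 further: mutant grown at 25 °C; 0% = DMSO wells with yeast and 100% = wells holding no yeast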
# EBI2 block: antagonists of human EBI2 receptor. AID 651636. EBI2 beta-arrestin recruitment, luminescence, 7a,25-OHC stimulated. hit rate 0.81% among 360,000. inhibition, % at 5 µM; in the data active means inhibition above about 38%;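 further: enzyme fragment complementation signal reports receptor beta-arrestin coupling in cells; 0% = agonist plus DMSO wells and 100% = wells without agonist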
# Target sequence (P32249 whole entry, looked up, the tested form may be a part): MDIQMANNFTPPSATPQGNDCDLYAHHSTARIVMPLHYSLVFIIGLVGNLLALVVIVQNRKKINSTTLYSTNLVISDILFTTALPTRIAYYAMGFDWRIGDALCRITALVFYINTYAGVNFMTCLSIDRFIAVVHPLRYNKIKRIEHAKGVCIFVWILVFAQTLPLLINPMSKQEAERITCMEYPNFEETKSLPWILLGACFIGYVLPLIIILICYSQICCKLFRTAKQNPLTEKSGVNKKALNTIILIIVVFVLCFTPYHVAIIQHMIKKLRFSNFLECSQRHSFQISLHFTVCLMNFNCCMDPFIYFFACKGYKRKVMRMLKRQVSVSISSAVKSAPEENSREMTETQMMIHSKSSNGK
# TIM10 inh: growth inhibitors of TIM10 yeast strain; S. cerevisiae TIM10 strain growth, BacTiter-Glo luminescence, 24 h; inhibition, % at 10 µM; hit rate 1.4% among 330,000; AID 463195;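 active means inhibition of 40% or more at the single tested concentration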;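 further: wild-type TIM10 isogenic control strain grown at permissive 25 °C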
# SKKanGAS inh: blocks kanamycin growth of S. pyogenes SKKanGAS strain. hit rate 1.3% among 300,000. AID 1662. BacTiter-Glo, 6 h. inhibition, % at 7.5 µM;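 active means mean replicate score, as percent of positive control median, at least 50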;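 further: strain carries kanamycin resistance gene driven by streptokinase promoter and grows in 40 µg/ml kanamycin; loss of luminescence reflects streptokinase promoter inhibition or plain growth inhibition; 0% = median of DMSO wells and 100% = positive control at its reference dose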
# PfHsp90 set2: reduces growth (ATP signal) of yeast expressing P. falciparum Hsp90 | S. cerevisiae expressing PfHsp90, BacTiter-Glo ATP, 48 h; yeast lacking PDR1 and PDR3 efflux regulators | inhibition, % at 9.4 µM | hit rate 0.32% among 310,000 | AID 504621;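 active means every replicate shows inhibition above about 80%, whatever the replicate mean, limit read from the data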;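 further: 0% = DMSO neutral controls and 100% = 20 µM radicicol positive controls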
# * = called active by the depositor; . = no result given.
SMILES,tim23-1 inh,tim10-1 inh,EBI2 block,TIM10 inh,SKKanGAS inh,PfHsp90 set2
COc1ccc(OC)c(S(=O)(=O)NC2CCSc3ccccc32)c1 (stereo not drawn),20,6,-5,-5,2,-1
COc1ccccc1C/C(N)=N/O,-1,10,-7,13,-5,2
OCC1OC(n2cnc3c(SCc4ccccc4)nc(F)nc32)C(O)C1O (stereo not drawn),.,.,-10,.,.,.
N#C/C(=N\Nc1ccc(S(=O)(=O)N2CCOCC2)cc1)C(N)=S,14,-7,4,7,65*,-18
O=C(Cn1nnc(-c2ccccc2)n1)N/N=C/c1cccc([N+](=O)[O-])c1O,5,8,6,-2,90*,-1
COC(=O)C1CN(S(=O)(=O)c2ccc(NC(C)=O)cc2)CCS1 (stereo not drawn),9,-7,-2,3,2,17
C#CC(=O)N(c1cc(OC)ccc1OC)C(C(=O)NC1CCCC1)c1cccs1 (stereo not drawn),46,29,50*,27,1,4
CC[C@H](C)[C@@H](CNC)NC[C@@H](Cc1ccc(O)cc1)NCC(C)(C)C,-13,-1,-4,7,0,5
COc1cccc(C#Cc2c(C=O)n(C)c3ccccc23)c1,41,12,-2,25,.,10
COc1ccc(Nc2ccncc2[N+](=O)[O-])cc1,-4,-10,5,-23,1,-6
Cn1c2ccccc2c2ccc3c(c21)C(=O)C=CC3=O,.,.,-36,.,.,124*
COc1cc(OC)c(/C=N/n2c(C)nnc2C)c(OC)c1,8,1,-14,1,-1,25
O=C(NC(=S)Nc1ccc(Cl)c(C(=O)O)c1)c1cccc(COc2ccccc2)c1,30,18,1,18,56*,-2
Cc1ccc(C(=O)N2CCN(c3ccccc3Cl)CC2)cc1[N+](=O)[O-],46,13,36,10,15,105*
CCc1cccc2c(C(=O)COC(=O)/C=C/c3ccc(O)c(OC)c3)c[nH]c12,13,-11,15,10,51*,-9
Cc1ccc(NS(=O)(=O)c2ccc(C)c(NC(=S)NCCN3CCOCC3)c2)c(C)c1,8,1,-8,8,.,0
O=C(N/N=C/c1cc([N+](=O)[O-])ccc1O)C12CC3CC(CC(C3)C1)C2,2,9,79*,23,0,-14
CCCCCCC(=O)NNC(=O)c1c(O)c2ccccc2n(CC)c1=O,34,12,6,21,112*,-4
Cc1cccc(N2CCN(C(=O)C34CC5CC(CC(C5)C3)C4)CC2)c1C,9,28,17,31,83*,-14
O=C(NCc1ccncc1)C1CCN(S(=O)(=O)c2cccc(C(F)(F)F)c2)CC1,13,8,-11,-14,-2,-81
CCOC(=O)C1CCCN(C(=O)c2ccc3c(c2)N(C)C(=O)/C(=C/c2ccccc2Cl)S3)C1 (stereo not drawn),32,31,16,2,105*,28
Cc1cccc(C)c1N1CCN(C(=O)Cn2cncn2)CC1,15,1,6,-9,-2,.
Cc1onc(-c2c(F)cccc2Cl)c1C(=O)Nc1cc2cc([N+](=O)[O-])ccc2oc1=O,.,.,5,.,.,.
CC(NC(=O)COC(=O)/C=C/c1cccc(F)c1)c1ccccc1 (stereo not drawn),19,14,17,14,.,16
Cc1cccc(C(=O)NC(=S)NNC(=O)c2ccccc2Cl)c1,17,38,-2,13,86*,19
SMILES,tim23-1 inh,tim10-1 inh,EBI2 block,TIM10 inh,SKKanGAS inh,PfHsp90 set2
Cc1ccc(C(NC(=O)C(C)C)c2cc([N+](=O)[O-])c3cccnc3c2O)cc1 (stereo not drawn),28,30,15,15,89*,67
Cc1ccc(C(=O)NC(=S)NNC(=O)COc2ccccc2C)cc1,-10,7,-7,-6,118*,.
Cc1cc(S(=O)(=O)NC(C)c2nnc3ccccn23)ccc1Br (stereo not drawn),17,12,-1,3,.,-13
O=C(O)c1cccc(N/N=C/C2=C(Cl)c3cc(Cl)ccc3SC2)c1,.,.,9,.,106*,-8
C[C@@H]1CN([C@H](C)CO)C(=O)c2cc(Br)cnc2O[C@H]1CN(C)Cc1ccccc1,.,.,-4,.,.,.
Nc1nc(Nc2ccccc2)nc(NC2CCCCC2)c1[N+](=O)[O-],39,9,27,13,79*,-24
O=C1C(Cc2ccccc2)Nc2ncnc(N3CCCCC3)c2N1Cc1ccc(Cl)cc1 (stereo not drawn),25,37,-2,21,10,-5
C[C@H]1[C@H](C)CC[C@]2(C)CC[C@]3(C)C(=CC[C@@H]4[C@@]5(C)CC[C@@H](O)[C@](C)(C(=O)O)[C@@H]5CC[C@]43C)[C@H]12,.,.,.,.,102*,.
O=C1CN2CCC1C/C2=C\c1ccnc2c(Cl)cccc12 (stereo not drawn),30,40,0,13,1,7
Nc1ccc(C(=O)N/N=C/c2cccc(Oc3ccccc3)c2)cc1,36,-2,5,-2,-7,-11
C[C@H]1c2cccc(O)c2C(O)=C2C(=O)[C@]3(O)C(O)=C(C(N)=O)C(=O)[C@@H](N(C)C)C3[C@@H](O)C21 (stereo partly drawn),-3,-5,0,-10,105*,11
CCOC(=O)c1c(C)[nH]c(C(=O)N/N=C/c2cc([N+](=O)[O-])ccc2O)c1C,22,21,11,26,80*,7
CCC(CO)Oc1cc(NC(=O)c2ccccc2Cl)c2ncn(C(C)C)c2c1 (stereo not drawn),-2,6,3,3,.,-35
CC(C)Cn1c(=O)c(C(=O)Nc2ccncc2)c(O)c2ccccc21,14,-8,-8,12,96*,106*
CC(=O)Nc1ccc(NC2=C/C(=N/S(=O)(=O)c3cccs3)c3ccccc3C2=O)cc1,40,19,16,17,4,-12
Cc1nnc(NC(=O)c2ccc(S(=O)(=O)N3CC(C)CC(C)C3)cc2)o1 (stereo not drawn),2,21,9,9,54*,9
CN1CCN(NC(=O)CN2C(=O)S/C(=C\c3c(Cl)cccc3Cl)C2=O)CC1,-2,8,1,8,11,12
CC1CC(NC(=O)c2c(O)nc3ccccn3c2=O)CC(C)(C)C1 (stereo not drawn),.,.,-11,.,.,-8
Cc1ccc2c(CC(=O)O)coc2c1,1,-5,-9,2,-1,-5
COc1ccc(OC)c(NC(=O)Nc2ccc(O)c3ccccc23)c1,-31,-2,-1,1,37,108*
CCC(CC)C1=NN2C(=N)/C(=C\c3cc(C)n(-c4cccc(C)c4)c3C)C(=O)N=C2S1,11,5,10,14,86*,-34
